Assay results taken from the antibiotic and cytotoxicity screens of Wong et al. (2023).
Out of some 39,000 compounds screened, about 1,500 (3.8%) were called active. This is one part of a sample in which actives are shown more often than they occur.

tested on: HSkMC (human skeletal muscle cells); assay: cytotoxicity call (relative viability < 0.9); conditions: 10 µM

| Structure (SMILES) | cytotoxicity call |
| --- | --- |
| O=C(C[C@@H]1C[C@@H]2c3cc(NS(=O)(=O)c4ccc(F)cc4)ccc3O[C@@H]2[C@@H](CO)O1)N1CCOCC1 | inactive |
| C[C@H]1CN([C@@H](C)CO)C(=O)Cc2cc(NC(=O)Cc3ccccc3)ccc2O[C@@H]1CN(C)S(=O)(=O)c1cn(C)cn1 | inactive |
| C[C@@H]1CN([C@H](C)CO)C(=O)Cc2cc(NC(=O)Nc3ccc(F)cc3)ccc2O[C@H]1CN(C)C(=O)Nc1ccc(C(F)(F)F)cc1 | inactive |
| COc1ccccc1NC(=O)N(C)C[C@H]1Oc2ncc(C#CCN(C)C)cc2C(=O)N([C@@H](C)CO)C[C@H]1C | inactive |
| C[C@@H]1CN([C@@H](C)CO)C(=O)Cc2cc(NS(=O)(=O)c3cccs3)ccc2O[C@@H]1CN(C)Cc1ccc(Cl)c(Cl)c1 | inactive |
| Oc1ccc(Cl)c2cccnc12 [listing 1 of 2 here] | active |
| C[C@@H]1CN([C@H](C)CO)C(=O)c2cc(NC(=O)NC3CCCCC3)ccc2O[C@@H](C)CCCCO[C@H]1CN(C)Cc1ccc(C(F)(F)F)cc1 | inactive |
| Cc1ccc(S(=O)(=O)Nc2ccc3c(c2)C(=O)N([C@@H](C)CO)C[C@H](C)[C@H](CN(C)C(=O)Nc2ccc(C(F)(F)F)cc2)OCCCC[C@H](C)O3)cc1 | inactive |
| C[C@H](CO)N1C[C@H](C)[C@@H](CN(C)Cc2ccc(-c3ccccc3)cc2)Oc2ccc(NS(=O)(=O)c3ccc(F)cc3)cc2CC1=O | inactive |
| O=C(CCCl)NCCc1ccccc1 | inactive |
| C[C@H](CO)N1C[C@H](C)[C@H](CN(C)CC2CCOCC2)Oc2cc(C#Cc3ccccc3F)ccc2S1(=O)=O | inactive |
| COc1ccc(NC(=O)Nc2ccc3c(c2)CC(=O)N([C@H](C)CO)C[C@@H](C)[C@@H](CN(C)Cc2ccc(C(F)(F)F)cc2)O3)cc1 | active |
| COCC(=O)Nc1ccc2c(c1)C(=O)N(C)C[C@@H](OC)[C@@H](C)CN(Cc1ccccc1OC)[C@@H](C)CO2 | inactive |
| C[C@@H]1CCCCO[C@H](CN(C)Cc2ccc(Cl)c(Cl)c2)[C@@H](C)CN([C@@H](C)CO)C(=O)c2cc(NS(=O)(=O)c3cn(C)cn3)ccc2O1 | inactive |
| NCC1(c2cccs2)CCCC1 | inactive |
| C=C(C)CCn1cccc1C(C)=O | inactive |
| COC(=O)C(CCCN1C(=O)c2ccccc2C1=O)(NC(C)=O)c1nn[nH]n1 (stereo unspecified) | inactive |
| C[C@@H]1CN([C@H](C)CO)C(=O)c2cc(NS(=O)(=O)c3ccccc3)ccc2O[C@H]1CN(C)S(C)(=O)=O | inactive |
| C[C@H]1CN([C@@H](C)CO)C(=O)c2cc(NC(=O)Nc3ccc(C(F)(F)F)cc3)ccc2O[C@@H]1CN(C)Cc1ccc(C(=O)Nc2ccccc2N)cc1 | inactive |
| Cc1noc(C)c1S(=O)(=O)Nc1ccc2c(c1)C(=O)N([C@@H](C)CO)C[C@@H](C)[C@@H](CN(C)S(=O)(=O)c1cn(C)cn1)O2 | inactive |
| C[C@H]1CN([C@@H](C)CO)C(=O)Cc2cc(NC(=O)CCCCCC(=O)Nc3ccccc3N)ccc2O[C@H]1CN(C)S(C)(=O)=O | inactive |
| C[C@@H]1CN([C@H](C)CO)C(=O)c2cc(NC(=O)NC3CCCCC3)ccc2O[C@@H]1CN(C)Cc1ccc(Oc2ccccc2)cc1 | inactive |

| Structure (SMILES) | cytotoxicity call |
| --- | --- |
| C[C@@H]1CN([C@@H](C)CO)C(=O)c2cccc(NC(=O)Nc3ccc(C(F)(F)F)cc3)c2O[C@@H]1CN(C)Cc1ccccc1 | inactive |
| C[C@H]1CN([C@@H](C)CO)C(=O)Cc2cc(NC(=O)Nc3cccc4ccccc34)ccc2O[C@@H]1CN(C)CC1CCCCC1 | active |
| O=C(CCNCCO)c1ccccc1 | inactive |
| COc1ccc2c3c(n(c2c1)C)[C@H](CO)N(C[C@]13CN(Cc2cccc(c2)F)C1)C(=O)C1CCOCC1 | inactive |
| COc1ccc(S(=O)(=O)Nc2ccc3c(c2)CC(=O)N([C@@H](C)CO)C[C@H](C)[C@@H](CN(C)Cc2ccc(Oc4ccccc4)cc2)O3)cc1 | active |
| C[C@H]1CN([C@@H](C)CO)C(=O)Cc2cc(NS(C)(=O)=O)ccc2O[C@H]1CN(C)Cc1ccc(C(F)(F)F)cc1 | inactive |
| O=C(O)c1cc(O)c(O)c(O)c1 [listing 2 of 2 here] | active |
| COc1cccc2c1C(=O)c1c(O)c3c(c(O)c1C2=O)CC(O)(C(=O)CO)CC3OC1CC(N)C(O)C(C)O1 (stereo unspecified) [listing 2 of 2 here] | active |
| C[C@@H]1CCCCO[C@@H](CN(C)C(=O)Nc2ccc(F)cc2)[C@@H](C)CN([C@H](C)CO)C(=O)c2cc(NC(=O)CCCN(C)C)ccc2O1 | inactive |
| CN(C)Cc1cn(CC[C@H]2CC[C@H](N)[C@@H](CO)O2)nn1 | inactive |
| C[C@@H]1CN([C@H](C)CO)C(=O)c2cccc(NC(=O)Nc3ccccc3)c2O[C@@H]1CN(C)Cc1ccc(Oc2ccccc2)cc1 | inactive |
| C[C@@H]1CCCCO[C@H](CN(C)C(=O)NC2CCCCC2)[C@H](C)CN([C@H](C)CO)C(=O)c2cc(NC(=O)c3ccncc3)ccc2O1 | inactive |
| COCC#Cc1ccc2c(c1)O[C@H](CN(C)S(=O)(=O)c1cccc(F)c1)[C@H](C)CN([C@H](C)CO)S2(=O)=O | inactive |
| Oc1ccc(Cl)c2cccnc12 [listing 2 of 2 here] | inactive |
| O=C1NCCCc2occc21 | inactive |
| C[C@@H]1CN([C@@H](C)CO)S(=O)(=O)c2ccc(C#CC3(O)CCCC3)cc2O[C@@H]1CN(C)C(=O)Nc1cccc(F)c1 | inactive |
| C[C@@H]1CN([C@H](C)CO)C(=O)c2c(c3ccccc3n2C)-c2ccccc2CO[C@@H]1CN(C)Cc1ccc(C(F)(F)F)cc1 | active |
| Cc1ccc(S(=O)(=O)Nc2ccc3c(c2)C(=O)N([C@@H](C)CO)C[C@H](C)[C@H](CN(C)C(=O)Nc2ccccc2)OCCCC[C@H](C)O3)cc1 | inactive |
| CCCn1c(=O)[nH]c2nc(-c3ccc(S(=O)(=O)N4CCN(c5ccc(Cl)cc5)CC4)cc3)[nH]c2c1=O | active |
| C=CCNC(=O)[C@H]1[C@@H]2C(=O)O[C@@H](c3ccccc3)[C@@H](c3ccccc3)N2[C@@H](c2ccc(OCCO)cc2)[C@]12C(=O)Nc1ccc(C#CC3=CCCCC3)cc12 | inactive |
| CC(=O)O.Cc1c(-c2ccc(O)cc2)n(Cc2ccc(OCCN3CCCCCC3)cc2)c2ccc(O)cc12 | inactive |
| C[C@H](CO)N1C[C@H](C)[C@H](CN(C)C(=O)NC2CCCCC2)Oc2ccc(NS(=O)(=O)c3cn(C)cn3)cc2C1=O | inactive |

| Structure (SMILES) | cytotoxicity call |
| --- | --- |
| C[C@@H]1CC[C@@]2(OC1)O[C@H]1C[C@H]3[C@H]4C[C@@H](O)[C@H]5C[C@@H](O[C@@H]6O[C@H](CO)[C@H](O[C@@H]7O[C@H](CO)[C@@H](O)[C@H](O[C@@H]8OC[C@@H](O)[C@H](O)[C@H]8O)[C@H]7O[C@@H]7O[C@H](CO)[C@@H](O[C@@H]8O[C@H](CO)[C@@H](O)[C@H](O)[C@H]8O)[C@H](O)[C@H]7O)[C@H](O)[C@H]6O)[C@H](O)C[C@]5(C)[C@@H]4CC[C@]3(C)[C@H]1[C@@H]2C | active |
| COc1ccc(NC(=O)N(C)C[C@@H]2Oc3ccc(NS(=O)(=O)c4c(C)noc4C)cc3CC(=O)N([C@@H](C)CO)C[C@H]2C)cc1 | inactive |
| Cc1noc(C)c1S(=O)(=O)Nc1ccc2c(c1)CC(=O)N([C@@H](C)CO)C[C@@H](C)[C@H](CN(C)Cc1ccc(-c3ccccc3)cc1)O2 | active |
| C[C@@H]1CN([C@H](C)CO)C(=O)c2cc(NC(=O)Cc3cn(C)c4ccccc34)ccc2O[C@@H]1CN(C)Cc1ccc(C(F)(F)F)cc1 | active |
| C[C@H]1CN([C@@H](C)CO)C(=O)c2cccc(NC(=O)Nc3ccc(C(F)(F)F)cc3)c2O[C@H]1CN(C)S(=O)(=O)c1ccc(F)cc1 | inactive |
| COc1cccc2c1C(=O)c1c(O)c3c(c(O)c1C2=O)CC(O)(C(=O)CO)CC3OC1CC(N)C(O)C(C)O1 (stereo unspecified) [listing 1 of 2 here] | inactive |
| O=C(O)c1cc(O)c(O)c(O)c1 [listing 1 of 2 here] | inactive |
| COC(=O)C12CC3(C(=O)OC)CC(C(=O)OC)(CC(C(=O)OC)(C1)C3=O)C2=O | inactive |
| C[C@H](CO)N1C[C@H](C)[C@@H](CN(C)C(=O)Nc2cccc3ccccc23)OCCCC[C@H](C)Oc2ccc(NC(=O)c3ccncc3)cc2C1=O | inactive |
| C[C@@H]1CN([C@H](C)CO)C(=O)c2cccc(NC(=O)C3CCOCC3)c2O[C@@H]1CN(C)Cc1ccc2c(c1)OCO2 | inactive |
| C[C@@H]1CN([C@H](C)CO)C(=O)c2cc(NC(=O)Nc3ccccc3)ccc2O[C@@H]1CN(C)Cc1ccc(Oc2ccccc2)cc1 | active |
| C[C@@H]1CN([C@@H](C)CO)C(=O)Cc2cc(NC(=O)C3CCCCC3)ccc2O[C@H]1CN(C)Cc1ccc(C(=O)Nc2ccccc2N)cc1 | inactive |
| C[C@H]1CCCCO[C@H](CN(C)Cc2ccccc2)[C@@H](C)CN([C@@H](C)CO)C(=O)c2cc(NC(=O)C3CCCCC3)ccc2O1 | inactive |
| CS(=O)(=O)N1CCc2c(-c3cnc(N)nc3)nc(N3CCOCC3)nc21 | active |
| COc1ccc(NC(=O)Nc2ccc3c(c2)C(=O)N([C@H](C)CO)C[C@H](C)[C@@H](CN(C)Cc2ccc(Cl)c(Cl)c2)OCCCC[C@H](C)O3)cc1 | inactive |
| C[C@@H]1CN([C@H](C)CO)C(=O)Cc2cc(NC(=O)Nc3ccc(C(F)(F)F)cc3)ccc2O[C@H]1CN(C)C(=O)NC1CCCCC1 | inactive |
| COc1ccc(CNC(=O)C[C@@H]2C[C@@H]3c4cc(NS(=O)(=O)c5ccc(F)cc5)ccc4O[C@@H]3[C@H](CO)O2)cc1 | inactive |
| Oc1cccc(c1)/C/1=C/2\CC/C(=C(\c3cccc(c3)O)c3ccc([nH]3)/C(=C\3/C=CC(=N3)/C(=C\3/C=CC1=N3)c1cccc(c1)O)c1cccc(c1)O)N2 | active |
| C[C@@H]1CN([C@@H](C)CO)C(=O)Cc2cc(NC(=O)NC3CCCCC3)ccc2O[C@@H]1CN(C)C(=O)Nc1cccc2ccccc12 | inactive |
| C[C@H]1CN([C@@H](C)CO)C(=O)c2cc(NC(=O)CCCN(C)C)ccc2O[C@H]1CN(C)C(=O)NC1CCCCC1 | inactive |
| CN1C(=O)NC2(CCNCC2)C1=O | inactive |
| C[C@](N)(Cc1ccc(O)c(O)c1)C(=O)O | inactive |
